Bim-Mcl-1 = inhibitors of Bim peptide binding to Mcl-1, primary screen, biochemical, bead-based flow cytometry, multiplex | inhibition, % at 10 µM | actives 0.1% (n = 190,000) | AID 1009, 2008 | Induced myeloid leukemia cell differentiation protein Mcl-1 (Homo sapiens), Q07820 | Bim peptide-Mcl-1 binding; in the data active = inhibition above about 40%
BCLXL inh = inhibitors of human Bcl-xL, primary screen, biochemical, fluorescence polarization, HTS | GST-Bcl-xL / FITC-Bim BH3 peptide fluorescence polarization | inhibition, % at 10.9 µM | actives 0.7% (n = 320,000) | AID 2129, 2009;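 active = inhibition above the mean of all tested compounds plus 3 SD, cutoff set per campaign, cut at about 30% in these data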;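 note: inhibitors lower millipolarization by displacing the labeled peptide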
Target sequence (Q07817 whole entry, looked up): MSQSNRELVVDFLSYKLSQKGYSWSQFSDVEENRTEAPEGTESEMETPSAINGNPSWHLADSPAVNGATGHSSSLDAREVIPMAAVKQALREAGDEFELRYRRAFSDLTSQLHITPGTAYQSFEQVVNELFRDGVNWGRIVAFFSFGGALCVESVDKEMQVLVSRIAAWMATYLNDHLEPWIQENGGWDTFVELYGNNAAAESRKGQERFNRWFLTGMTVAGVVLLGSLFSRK
Mcl1 Bid PPI = Mcl-1/Bid binding inhibitors, primary screen, biochemical, TR-FRET, 1536-well | TR-FRET Mcl-1/Bid-Dy647 peptide binding | inhibition, % at 21.7 µM | actives 0.97% (n = 220,000) | AID 1021, 2008;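 active = compounds that cut the binding signal by more than half at the single screening dose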;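 note: His-tagged Mcl-1 with europium anti-His antibody binding Bid BH3 peptide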
MCL1 BIM primary = inhibitors of MCL1 binding to BIM-BH3, primary screen, biochemical, fluorescence polarization; Induced myeloid leukemia cell differentiation protein Mcl-1 (Homo sapiens), Q07820; GST-MCL1 / FITC-Bim-BH3 fluorescence polarization; inhibition, % at 10.9 µM; actives 0.68% (n = 320,000);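 active = inhibition above the mean inhibition of all tested compounds plus 3 SD, set per campaign, cut at about 40% in these data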;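 note: higher means more loss of mP so more displacement of Bim peptide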
Mcl1-Noxa inh = Mcl-1/Noxa binding inhibitors, primary screen, biochemical, TR-FRET, 1536-well. actives 1.5% (n = 220,000). TR-FRET Mcl-1/Noxa peptide binding, 2 h. inhibition, % at 21.7 µM;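 active = compounds that cut the protein-peptide binding signal by more than 50% relative to plate controls in a single-dose test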;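 note: His-tagged Mcl-1 with rhodamine Noxa BH3 peptide and terbium anti-His antibody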
GLD-1 RNA inh = GLD-1/TGE RNA complex disruptors, primary screen, biochemical, fluorescence polarization; actives 0.44% (n = 320,000); AID 2280, 2010; inhibition, % at 5.96 µM; purified GLD-1 + fluorescein TGE RNA; Female germline-specific tumor suppressor gld-1 (Caenorhabditis elegans), Q17339;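 active = percent inhibition above a per-plate cutoff, the plate mean of test compounds plus 3 SD, cut at about 30% in these data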
Target sequence (Q17339 whole entry, looked up): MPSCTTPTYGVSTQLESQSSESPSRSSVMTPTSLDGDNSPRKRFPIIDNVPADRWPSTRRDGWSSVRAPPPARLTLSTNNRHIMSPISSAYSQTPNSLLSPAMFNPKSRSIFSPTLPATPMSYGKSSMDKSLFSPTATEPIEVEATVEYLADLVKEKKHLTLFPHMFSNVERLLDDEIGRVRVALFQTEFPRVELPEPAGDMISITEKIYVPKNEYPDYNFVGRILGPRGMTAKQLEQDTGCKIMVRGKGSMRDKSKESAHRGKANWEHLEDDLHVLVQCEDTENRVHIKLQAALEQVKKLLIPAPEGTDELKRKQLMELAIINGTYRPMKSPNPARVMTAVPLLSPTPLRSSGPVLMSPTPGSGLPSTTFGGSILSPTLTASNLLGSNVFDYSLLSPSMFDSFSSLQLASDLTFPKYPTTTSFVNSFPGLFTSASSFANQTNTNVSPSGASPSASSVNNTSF
Bcl-xL conf = Bcl-xL inhibitors blocking Bim BH3 binding, confirmation, counter-screen for MCL1 inhibitor project, biochemical, fluorescence polarization. shares compounds with MCL1 BIM primary. GST-Bcl-xL / FITC-Bim BH3 peptide FP binding. inhibition, % at 10.9 µM. actives 54% (n = 1,700);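 active = inhibition above a cutoff equal to the mean inhibition of all tested compounds plus 3 SD, cut at about 30% in these data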
MCL1 inh confirm = inhibitors of MCL1 binding to BIM-BH3, confirmation, biochemical, fluorescence polarization, triplicate | actives 61% (n = 1,700) | shares compounds with MCL1 BIM primary | inhibition, % at 10.9 µM | GST-MCL1 / FITC-Bim-BH3 fluorescence polarization;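 active = inhibition above the average of all tested compounds plus 3 SD, cut at about 40% in these data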
Each line names hits and unclear results; the compound was inactive in the other large screens (follow-up assays come after a bar, where shown). Rows were chosen to be rich in hits. Some 2.3% of all compounds tested hit in one or more screens of this group.

CCc1nnc(NC(=O)c2cc(-c3ccc(C)o3)nc3ccccc23)s1	none (no result: Bim-Mcl-1, Mcl1 Bid PPI, Mcl1-Noxa inh)
N#CC1=C(N)C(C#N)(C#N)C(c2cccnc2)C2CCCC=C12 (stereo unspecified)	BCLXL inh 84, MCL1 BIM primary 81, GLD-1 RNA inh 60 | Bcl-xL conf 75 | MCL1 inh confirm 85
CCCC(=O)OCCNc1cc(SCc2ccco2)c2nonc2c1[N+](=O)[O-]	MCL1 BIM primary 43 | Bcl-xL conf inactive | MCL1 inh confirm inactive
O=C1OC(Nc2cc(Br)cc3cccnc23)c2ccccc21 (stereo unspecified)	BCLXL inh 64, MCL1 BIM primary 90 | Bcl-xL conf 56 | MCL1 inh confirm 68
CC1CCN(C(=O)COC(=O)CCC(=O)c2ccc(F)cc2)CC1	none (no result: Bim-Mcl-1, BCLXL inh, Mcl1 Bid PPI, MCL1 BIM primary, Mcl1-Noxa inh)
CNc1ccccc(C(=O)/C=C/c2ccccc2OC)c1=O	MCL1 BIM primary 41.1, Mcl1-Noxa inh 63.5 | Bcl-xL conf inactive | MCL1 inh confirm 61.9
COCC(=O)Nc1ccc([N+](=O)[O-])cc1OC	none
C/C(=C\c1ccccc1)C(=O)Nc1cc(C)on1	none
Cc1ccc(S(=O)(=O)/N=C2/NC(=O)/C(=C/c3ccccn3)S2)cc1	none
COc1ccc(CCNC(=S)Nc2cc(C)cc(C)c2)cc1	none
O=C1Nc2ccccc2SC(c2ccccc2)C1O (stereo unspecified)	Mcl1 Bid PPI 63, MCL1 BIM primary 63, Mcl1-Noxa inh 104 | Bcl-xL conf inactive | MCL1 inh confirm 91
CC(/C=C1\SC(=S)N(c2ccc(C(=O)O)cc2)C1=O)=C\c1ccccc1	MCL1 BIM primary 48, Mcl1-Noxa inh 84 (no result: Bim-Mcl-1) | Bcl-xL conf inactive | MCL1 inh confirm inactive
COc1cccc(C(=O)Nc2ccncc2)c1	MCL1 BIM primary 45 | Bcl-xL conf inactive | MCL1 inh confirm inactive
COc1cccc(C(=O)N(c2ccc(OC)cc2OC)C2C=CS(=O)(=O)C2)c1 (stereo unspecified)	BCLXL inh 61, MCL1 BIM primary 54 | Bcl-xL conf inactive | MCL1 inh confirm inactive
O=C(O)C1Nc2c(O)cc(Cl)c([N+](=O)[O-])c2C2C=CCC12 (stereo unspecified)	BCLXL inh 78, Mcl1 Bid PPI 97, MCL1 BIM primary 101, Mcl1-Noxa inh 105 | Bcl-xL conf 43 | MCL1 inh confirm 101
Cc1cccc(NC(=O)CN2C(=O)/C(=C3\SC(=S)N(CC4CCCO4)C3=O)c3ccccc32)c1 (stereo unspecified)	none (no result: Bim-Mcl-1, Mcl1 Bid PPI, Mcl1-Noxa inh)
O=S(=O)(O)c1cc(O)c2c(O)c(N=Nc3cc(Cl)ccc3O)c(S(=O)(=O)O)cc2c1	MCL1 BIM primary 56 (no result: Bim-Mcl-1, Mcl1 Bid PPI, Mcl1-Noxa inh) | Bcl-xL conf 36 | MCL1 inh confirm 57
COc1ccc(NS(=O)(=O)c2cc(NC(=O)Cc3cccs3)ccc2C)cc1	none
CC(=O)c1ccc(NC(=O)c2ccc3nc(-c4ccco4)c(-c4ccco4)nc3c2)cc1	BCLXL inh 39.3, Mcl1 Bid PPI 97.1, MCL1 BIM primary 80.2, Mcl1-Noxa inh 100.5 | Bcl-xL conf 36.0 | MCL1 inh confirm 80.7
O=C(CCN1C(=O)C2CC=C(Cl)CC2C1=O)N1CCCCC1 (stereo unspecified)	BCLXL inh 54, MCL1 BIM primary 56, GLD-1 RNA inh 58 | Bcl-xL conf 56 | MCL1 inh confirm 66
COc1ccc(OC)c2c1C(=O)C(Cl)=C(Cl)C2=O	BCLXL inh 39, MCL1 BIM primary 71, Mcl1-Noxa inh 99 (no result: Bim-Mcl-1) | Bcl-xL conf 47 | MCL1 inh confirm 65
COc1ccc(OCc2cc(C(=O)O)c(C)o2)cc1	none (no result: Bim-Mcl-1)
C=CC[C@@H](CC(=O)N[C@H](CO)Cc1ccccc1)C(=O)N[C@@H](C)COC(=O)[C@@H](CC=C)CC(=O)OC(C)(C)C	none (no result: Bim-Mcl-1, BCLXL inh, Mcl1 Bid PPI, MCL1 BIM primary, Mcl1-Noxa inh)
CCOC(=O)c1c(NC(=O)Cn2c(C)nc3ccccc32)sc2c1CCC2	none
COCCN1C(=O)Cc2c1nc(N)c1c(N)nc(N3CCN(c4ccc(F)cc4)CC3)c(C#N)c21	MCL1 BIM primary 42, Mcl1-Noxa inh 61 | Bcl-xL conf inactive | MCL1 inh confirm inactive
Cc1c(OC(C)C(=O)NCCN2CCOCC2)ccc2c3c(c(=O)oc12)CCC3 (stereo unspecified)	none (no result: Bim-Mcl-1, Mcl1 Bid PPI, Mcl1-Noxa inh)
Cc1ccc(-c2cc(C(=O)NCc3ccco3)c3ccccc3n2)o1	MCL1 BIM primary 51.4, Mcl1-Noxa inh 66.1 | Bcl-xL conf 30.3 | MCL1 inh confirm 58.4
S=C(Nc1ccc(N2CCOCC2)cc1)Nc1ccc2nc(-c3ccco3)c(-c3ccco3)nc2c1	BCLXL inh 187.9, MCL1 BIM primary active, Mcl1-Noxa inh 81.4, GLD-1 RNA inh 129.4 | Bcl-xL conf 117.6 | MCL1 inh confirm 149.9
Cc1onc(-c2ccccc2Cl)c1C(=O)NCc1ccco1	MCL1 BIM primary 66 | Bcl-xL conf inactive | MCL1 inh confirm 65
Nc1ccc(Nc2ccccc2)c(Cl)c1	none
CCc1nnc(NC(=O)CSc2sc3c(O)cc(=O)[nH]c3c2C#N)s1	MCL1 BIM primary 48 (no result: Bim-Mcl-1, Mcl1 Bid PPI, Mcl1-Noxa inh) | Bcl-xL conf 32 | MCL1 inh confirm 58
Cc1ccc(OCCC(=O)OC(C)C(=O)Nc2c(C)n(C)n(-c3ccccc3)c2=O)cc1 (stereo unspecified)	none (no result: Bim-Mcl-1, Mcl1 Bid PPI, Mcl1-Noxa inh)
CCN(CC)C(=O)COc1ccc2c(-c3ccccc3)cc(=O)oc2c1	MCL1 BIM primary active (no result: Bim-Mcl-1, Mcl1 Bid PPI, Mcl1-Noxa inh) | Bcl-xL conf inactive | MCL1 inh confirm inactive
O=C(NCc1cccnc1)/C(=C/c1ccc(-c2ccc(Cl)cc2)o1)S(=O)(=O)c1ccccc1	none
COc1ccc(S(=O)(=O)N2CCOCC2)cc1NC(=O)COc1ncnc2ccccc12	none
COc1ccc(S(=O)(=O)/N=C2/NC(=O)/C(=C/c3ccco3)S2)cc1	MCL1 BIM primary 42 | Bcl-xL conf inactive | MCL1 inh confirm inactive
O=C(NC(c1ccccc1)c1cc(Cl)c2cccnc2c1O)c1cccnc1 (stereo unspecified)	none

Screening data deposited in PubChem by several laboratories.
